# Bioassay records as filed in PubChem.
# Hits are enriched below; roughly 0.96% of the tested compounds scored in any of these assays.
# TRPV1 PAM: potentiators of human vanilloid receptor 1 (TRPV1) | TRPV1-expressing cells, Fluo-8 calcium influx, capsaicin EC20 potentiation | potentiation, % at 8.33 µM | 320,000 compounds, 0.02% hits | AID 540277; in the data active = potentiation above about 80%; inconclusive = between about 30% and that limit; note: 0% is about no effect
# Target sequence (Q8NER1 whole entry, looked up): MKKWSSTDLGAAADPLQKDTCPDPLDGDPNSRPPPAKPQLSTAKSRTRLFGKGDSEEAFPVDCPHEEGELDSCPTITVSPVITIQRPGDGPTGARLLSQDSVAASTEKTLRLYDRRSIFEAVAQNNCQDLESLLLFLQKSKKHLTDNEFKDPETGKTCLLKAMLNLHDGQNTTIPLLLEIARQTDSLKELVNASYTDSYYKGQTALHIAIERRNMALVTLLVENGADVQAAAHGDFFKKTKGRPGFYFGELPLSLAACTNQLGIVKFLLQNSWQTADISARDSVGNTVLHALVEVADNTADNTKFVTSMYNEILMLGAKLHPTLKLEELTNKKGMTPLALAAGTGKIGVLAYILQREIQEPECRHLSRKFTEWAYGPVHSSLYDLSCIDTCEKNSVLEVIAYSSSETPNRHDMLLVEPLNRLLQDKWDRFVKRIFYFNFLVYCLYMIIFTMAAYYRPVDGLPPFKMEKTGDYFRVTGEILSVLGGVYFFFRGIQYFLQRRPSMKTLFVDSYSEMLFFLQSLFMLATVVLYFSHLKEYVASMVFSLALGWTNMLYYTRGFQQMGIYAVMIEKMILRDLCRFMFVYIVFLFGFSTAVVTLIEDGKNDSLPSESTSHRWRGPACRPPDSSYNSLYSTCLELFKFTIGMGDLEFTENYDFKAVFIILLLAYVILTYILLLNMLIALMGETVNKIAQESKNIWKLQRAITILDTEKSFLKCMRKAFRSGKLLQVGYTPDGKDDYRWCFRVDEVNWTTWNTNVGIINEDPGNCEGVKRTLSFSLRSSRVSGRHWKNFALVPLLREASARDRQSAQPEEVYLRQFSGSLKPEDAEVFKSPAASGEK
#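 Fluo-8 calcium influx in TRPV1-expressing cells, kinetic read (ex 480/em 520 nm). Compound added and read 3 min for agonist activity, followed by capsaicin at EC20 final and 2 min further read for enhancement.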
# TRPML1 agonist: agonists of human TRPML1 channel | Q9GZU1 | TRPML1-expressing cells, Ca2+ dye fluorescence, FDSS | activation, % (no concentration beside the values) | 410,000 compounds, 0.12% hits; in the data active = activation above about 50%; inconclusive = mostly about 30% to 49%; note: 0% is about no effect
#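 Kinetic FDSS Ca2+ read in Tet-induced TRPML1-DL cells (ABD Ca8 dye plus quencher, 45-90 min RT loading): baseline, then compound, then 110 s agonist window; EC80 agonist 54-4 at 4uM final added afterwards for a 110 s antagonist window.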
# TRHR agonist: activates the human TRH receptor. P34981. TRHR cells, calcium flux fluo-8, FDSS agonist mode. activation, % at 2 µM. 360,000 compounds, 0.18% hits; in the data active = activation above about 30%; note: 0% is about no effect
#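 Fluo-8-loaded TRHR cells; 10 s baseline, compound added, kinetic Ca2+ fluorescence read 1/s, agonist mode.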
# TRHR enhancer: allosteric enhancers of human TRH receptor; AID 493056; enhancement, % at 2 µM; 360,000 compounds, 0.66% hits; P34981; TRHR cells, fluo-8 calcium fluorescence, EC20 TRH enhancement; in the data active = enhancement above about 30%; note: 0% is about no effect
#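 TRHR-expressing cells loaded with fluo-8 calcium dye were read kinetically (ex 480/em 530) during compound addition, then stimulated with an EC20 of TRH (10 nM final). Enhancement of the Gq-mediated intracellular calcium response was scored.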
# TRPV1 ag: human TRPV1 agonism | TRPV1-expressing cells, Fluo-8 calcium influx, agonist mode | 320,000 compounds, 0.19% hits | Q8NER1 | activation, % at 8.33 µM; in the data active = activation above about 80%; inconclusive = between about 30% and that limit; note: 0% is about no effect
#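 Fluo-8 calcium influx in TRPV1-expressing cells, kinetic read (ex 480/em 520 nm). Compound added and read 3 min for agonist activity, followed by capsaicin at EC20 final and 2 min further read for enhancement.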
# TRPML1 inh: human mucolipin-1 channel inhibition; TRPML1-inducible cells, Ca2+ dye fluorescence, FDSS; stronger effect = lower value; inhibition of EC80 agonist-evoked calcium signal; activity change, negative = inhibition, % (concentration not given with the values); 390,000 compounds, 0.02% hits; in the data active = activity change below about -50%; inconclusive = between about -30% and that limit;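 note: stimulus is agonist 54-4 at its EC80 concentration; % is set by controls: 0 for no effect and ±100 for the full control effect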
#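 Tet-induced TRPML1-DL cells loaded with Ca8 no-wash calcium dye were read kinetically on FDSS. Compound addition was followed by EC80 agonist 54-4 (4 uM final); inhibition was read over 110 s.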
# * marks the source's active call; other numbers are inactive results; u = inconclusive; x = not tested or not shown; ! = repeats disagree.
SMILES,TRPV1 PAM,TRPML1 agonist,TRHR agonist,TRHR enhancer,TRPV1 ag,TRPML1 inh
O=C(Cc1ccc(-c2ccccc2)cc1)NO,x,0,x,x,x,x
CCCCc1ccc(NC(=O)Nc2cccnc2)cc1,6,-1,-1,7,85*,1
Cc1ccc2nc(-c3ccc(NC(=O)COC(=O)c4ccc(Br)o4)cc3)sc2c1,0,0,0,4,1,3
CCN(CC)S(=O)(=O)c1cc(NC(=O)Cn2cnc3ccccc3c2=O)ccc1C,-4,3,0,-6,0,22
C[N+](C)(C)c1ccc(/C=C2\C=Cc3ccccc32)cc1,x,0,x,x,x,x
O=C(Nc1ccc(C2SCCS2)cc1)c1ccccc1,-6,2,0,-5,86*,0
Cc1cc(C)cc(OCCn2ccnc2)c1,2,0,0,35*,3,-1
C=C(C)c1cccc(C(C)(C)NC(=O)Nc2cccnc2)c1,u,0,0,1,98*,-9
O=C(CN1C(=O)c2ccccc2C1=O)NC1CCCCCC1,-3,1,0,33*,1,-3
COc1cc(OC)c(/C=C/c2cc3c4ccccc4ccc3[n+](C)c2)c(OC)c1,x,-1,x,x,x,x
O=[S+]([O-])(c1ccc2c(c1)OCCO2)N1CCN([S+](=O)([O-])c2c(F)cc(Br)cc2F)CC1,x,x,0,-2,x,x
CCOCC(=O)Nc1cccc(OC)c1,-1,0,0,30*,0,10
CCCCN(CCCC)c1ccc(C=Nc2ccc(/C=C/c3ccnc4ccccc34)cc2)cc1C,x,10,x,x,x,x
O=C1c2ccccc2C(=O)N1C1CCCCC1,u,1,1,5,2,-1
Cc1ccc(CN(Cc2cc3cc(C)ccc3[nH]c2=O)Cc2nnnn2Cc2ccccc2)cc1,x,-1,x,x,x,x
Cc1ccccc1NC(=O)c1nc(SCc2ccccc2F)ncc1Cl,x,0,x,x,x,x
Cc1ccc(C)c(S(=O)(=O)Nc2nc3ccc(S(N)(=O)=O)cc3s2)c1,14,2,0,41*,1,7
C=C(C)[C@@H]1C2=CC(C(=O)OC)=C(C[C@@H](C(=C)C)[C@H]3O[C@H]3C3=C[C@H]1OC3=O)O2,x,2,x,x,x,x
CCC(C)c1ccc(NC(=S)NCc2ccccc2OC)cc1 (stereo not given),-12,-1,0,3,83*,-1
Nc1cnn(Cc2ccc(F)cc2)c1,-3,1,0,-3,8,5
CC(C)C[C@H]1CN=C(Nc2ccccc2)N1CCc1ccc(F)cc1,-6,u,39*,-21,6,6
COC(=O)C1CCN(C(=O)COC(=O)c2ccc(=O)n(Cc3ccccc3)n2)CC1,7,0,0,1,0,-2
N#Cc1cc(C(=O)c2ccccc2O)cn(-c2ccc(Cl)cc2)c1=O,1,2,19,0,-1,32
CN(Cc1ccccc1)C(=O)c1nc2ccccn2c1CNCCn1cccn1,10,0,-1,34*,-6,18
COc1cc(NC(=O)c2c(F)cccc2F)nc(OC)n1,-12,-1,0,2,-1,9
SMILES,TRPV1 PAM,TRPML1 agonist,TRHR agonist,TRHR enhancer,TRPV1 ag,TRPML1 inh
COCCNC(=O)CN1C(=O)COc2ccc(S(=O)(=O)N3CCCC3)cc21,x,1,0,33*,x,18
O=S(=O)([O-])CCC[n+]1c(/C=C\Nc2ccccc2)oc2ccc(-c3ccccc3)cc21,-4,x,118*,27,u,x
Cc1cc(C)c2nccc(/C=C/c3ccc(N(C)C)cc3)c2c1,x,15,x,x,x,x
O=C(CCN1C(=O)CSc2ccccc21)Nc1ccc(OC(F)(F)F)cc1,11,1,0,33*,-3,-6
CCNc1nc(Oc2ccc(=O)[nH]n2)nc(SC)n1,2,-1,0,32*,1,7
CN(C)Cc1ccccc1Sc1ccc(O)cc1O,-24,0,0,30*,0,-2
Cc1cc2c(NC(=O)Nc3ccccc3)cccc2nn1,12,0,0,-5,87*,-3
CN1CCN(c2nc3c(=O)[nH]c(N)nc3n2C2OC(CO)C(O)C2O)CC1 (stereo not given),x,-1,x,x,x,x
Cc1[nH]c2ccccc2c1/C=C/c1ccnc2ccccc12,x,13,x,x,x,x
CC(C)(C)C(=O)NC(=S)NNC(=O)C(c1ccccc1)c1ccccc1,-8,x,99*,1,u,x
COc1cc(OC)c(/C=C/c2cc(/C=C/c3c(OC)cc(OC)cc3OC)[n+](C)c3ccccc23)c(OC)c1,x,3,x,x,x,x
COc1ccc(CCNc2ncnc3c2c(-c2ccccc2)cn3-c2ccc(F)cc2)cc1OC,x,64*,0,-1,x,-22
CCCCc1ccc(NC(=S)N2CCC(O)CC2)cc1,14,1,0,0,85*,0
CN(c1ccccc1)S(=O)(=O)c1cccc(NC(=O)Cn2cnc3ccccc3c2=O)c1,82*,2,0,2,-8,9
FC(F)(F)c1nc(N2CCCC2)ncc1-c1nnnn1-c1ccccc1,-8,52*,1,-3,-1,-10
Cn1c(SCc2ccc(Cl)cc2)nnc1-c1ccc(NC(=O)CCc2ccccc2)cc1,x,-1,x,x,x,x
O=C(CCN1C(=O)/C(=C/C=C/c2ccccc2)SC1=S)Nc1ccccn1,13,1,0,39*,0,-9
O=C1c2cccc3c([N+](=O)[O-])ccc(c23)C(=O)N1c1ccccn1,x,1,-1,4,x,17
CCCc1ccc(OC(C)c2nc(-c3ccc(-n4cccc4)cc3)no2)cc1 (stereo not given),x,1,3,36*,x,-22
COC(=O)c1c(NC(=O)C2CC=CCC2C(=O)O)sc2c1CCCCC2 (stereo not given),-5,-1,0,31*,-7,-2
O=C(Nc1ccccc1)Nc1cccc(NC(=O)Nc2ccccc2)c1F,1,1,0,6,1,-8
CN(C)C=Nc1nonc1-c1ccccc1,2,-1,0,-1,2,-3
O=C(Nc1ccc(Cl)cc1)Nc1cccc2nsnc12,-10,2,2,-2,87*,19
Cn1c(SCC(=O)NCc2ccco2)nnc1-c1ccccc1,-5,0,0,0,2,29
